This note sets out measurements from the OligoGym collection.
Note: reference of the scale not given here.

The first test concerns the target KIAA0564. Put plainly: pooled miR-30 sensor sort-seq; sequence = guide strand. To be noted: shRNA.
The sequence TAGTCTTTGCTTATTGTCCTTG showed a sensor-assay potency score (higher = more potent) of -0.514.
TTAACCTTTGCAATACAGCAAG: the sensor-assay potency score (higher = more potent) is -0.99.
In the case of TTGTGGAGGAGTAACATCTTTT, the sensor-assay potency score (higher = more potent) is -1.09.
Turning to ATCAACAGTAACAACACCGCTT, the sensor-assay potency score (higher = more potent) came out at 0.22.
The same measure, in the same setting: next, TTTTTCTTTGTAGAACACCAGC: -1.28; TAGAACATCCAGCACAGTCAGG: -1.28.
With TAACAACTTAAGTTGGTCCTTG, the sensor-assay potency score (higher = more potent) stood at 0.426.

In the next test the target is KIAA0664. Described as above. To be noted: shRNA.
The sequence TTTCTTCTGCAGCACAGCGAAG came in with a sensor-assay potency score (higher = more potent) of -1.66.
The same measure, in the same setting: as for TTCTTCTTGAAGGTCGGGCTGA, the figure is -0.121; as for TTGAAGGTCGGGCTGATCTGGT, -0.0579; as for TTTTCTTCTGCAGCACAGCGAA, -0.902.
Sequence TACGTCTTGAAGATGTGCTTGG had a sensor-assay potency score (higher = more potent) of 0.188.
Consider TTGCACTCGACCGAGGAGCAGA, for which the sensor-assay potency score (higher = more potent) is -0.997.
Still for that read-out and setting: as for TTGACGTGCTTGACCACGGGGA, the figure is -0.0674.
On to TTGCTCTCGTAGACTCGGGCGA, for which the sensor-assay potency score (higher = more potent) is -0.673.
Same read-out and setting: next, TTGAGCACGTCCTCCTCGGTGA: -0.45.
On the same count and under the same terms, next, AAGTTCTTCTTGAAGGTCGGGC: -0.0493; TTGGAGACCAGCTCGTCGGCGG: -0.677; TGCATCTTGGTCTCCTCGCTGG: -0.849.

The target of another test is KIAA0930. Described as above. The note with it: shRNA.
TTCAGCTTCAGCCAGGACCCGA displayed a sensor-assay potency score (higher = more potent) of -1.04.
Sequence TCACCTGTAGACACTCGGCTGA returned a sensor-assay potency score (higher = more potent) of -0.216.
AAGTAGGTGGAGAACATCCAAG had a sensor-assay potency score (higher = more potent) of -1.37.
Same read-out and setting: next, TTCTTGAGCGCCTCGTAGCGGA: -0.914; TTTGTCACTAGCCACCAGCTCC: -0.835.
On the same count and under the same terms, as for TAAGTGTGCATAGAGAAGGAAG, the figure is -1.42; as for TTGCTGTACTTGTAGAAGCCAA, -0.811.
Same read-out and setting: next, AAAAGCATGTCGTCCTGCCGGG: -0.426.
The sequence TTATGGATGTGAATGTCCCCGC registered a sensor-assay potency score (higher = more potent) of -0.555.
Still for that read-out and setting: as for TTCTTCATCTCAGCGATCCGGT, the figure is -0.0677; as for TTCTCCATGAAGTAGGTGGAGA, -1.12.
On the same count and under the same terms, as for ATAGAAAAGCATGTCGTCCTGC, the figure is 0.0437.

In another test the target is KIAA1217. The test is described as above. The note with it: shRNA.
TTTCCCATTATAGTGATCCAGA yielded a sensor-assay potency score (higher = more potent) of -1.06.
For TTCTCGATAGACACTGCCCTGT, the sensor-assay potency score (higher = more potent) was -0.436.
The same measure, in the same setting: next, TACACTTTGAGGAGTGATCTGT: 0.221; TAGTGATCCAGATTTTGCCTTT: -0.121.
Still for that read-out and setting: next, TTTGCTTGAACTTCCATTCTGT: 0.925; TGAACTTCCATTCTGTGCCTTG: 0.302; TTCTTCAATGAACAAGCTCTGC: -0.544.
Turning to TTTCTCGATAGACACTGCCCTG, the sensor-assay potency score (higher = more potent) was -1.06.
On the same count and under the same terms, next, TTGAACTTCCATTCTGTGCCTT: 0.894.
